Assay results: PubChem BioAssay (NCATS)
Where “and” joins values, the source holds several entries; their conditions need not be identical. Equal entries are not always repeated. Records with an inconclusive call do not appear. Unmarked numbers belong to inactive results. Calls of active or inactive are those of the source. Calls come from the whole dose curve; as a rule, active = well fitted cell-killing curve with a large enough effect; inconclusive = small, poorly fitted or top-dose-only effect, or effect the other way; inactive = no such curve, though single readings can be large or run the other way.
% is set by controls: 0 for no effect and ±100 for the full control effect; potency is the fitted concentration of half-maximal effect.

Assay: qHTS of pediatric cancer cell lines to identify multiple opportunities for drug repurposing: Confirmatory screen for LAN-5 cells (AID 1347113); note: nearly all actives have a fitted effect of over 65% in size
Conditions: LAN-5 neuroblastoma cell viability; series mostly up to 45.9 µM; activity change, negative = cytotoxicity: at the top concentration
From the text: Drug repurposing or repositioning has been offered as a strategy for drug development in oncology programs. This approach has special potential for childhood cancers and other rare or orphan diseases, where the expected return on new drug development has been a disincentive to pharmaceuticals.
In this project we exploit the poly-pharmacology of drugs to discover new indications via phenotypic screening of a panel of 19 well-characterized cell lines derived from solid tumors seen in children and adolescents. The goal is to identify approved drugs with previously unrecognized anticancer properties that has the potential to reveal new mechanisms and biological processes involved in carcinogenesis or drug resistance. We employed a titration-based paradigm (quantitative high-throughput screening or qHTS), where all compounds were tested at multiple concentrations for their effect on cell viability. Concentration-response curves (CRCs) were derived directly from the primary screen, and both potency and efficacy values were used to identify compounds with robust bioactivity profiles. We screened the NIH Chemical Genomics Center (NCGC) Pharmaceutical Collection (NPC) and Mechanism Interrogation Plate (MIPE) small molecule collections of approved and investigational compounds against these cell lines; and measured metabolically active cells after 48 hours of compound treatment as a proxy for cell viability.
Assay Submitter: Nathalia J. Martinez, National Center for Advancing Translational Sciences, National Institutes of Health, Rockville, MD, USA; email: natalia.martinez@nih.gov
[1] Shen, M et al. Quantitative high-throughput phenotypic screening of pediatric cancer cell lines identifies multiple opportunities for drug repurposing. Oncotarget 2017 Dec 19;9(4):4758-4772. PMID 29435139.
The cells were obtained from University of North Carolina (UNC), Pediatric Preclinical Testing Program (PPT), and Coriell Institute (CI).
qHTS cell viability assay:
Cells were assayed in growth media at a density of 500-1,000 cells/well. Five microliters of cells were dispensed into 1,536-well, white, solid-bottom, TC-treated plates (Greiner Bio One) using a multidrop dispenser and incubated at 37 degrees C, 5% CO2, under a humidified atmosphere for 5 hours. Twenty-three nanoliters of compounds and controls (neutral control DMSO or positive control bortezomib at final concentration of 2.3 µM) were subsequently transferred by Kalypsys pintool. For primary screens, the MIPE collection was tested at 11-point dilutions (final concentrations range from 0.78 nM to 46 µM) and the NPC collection at 8-point dilutions (final concentrations range from 0.59 nM to 46 µM). Compounds tested in follow-up screens were assayed at 11-point dilutions. Cells were incubated for 48 hours, followed by addition of 3 µL of CellTiter-Glo (Promega). After a 15 min incubation at room temperature, samples were analyzed for luminescence intensity using a ViewLux High-throughput CCD imager equipped with clear filters.
In the case of C[C@]12CCC(=O)C=C1CC[C@@H]1[C@H]2[C@@H](O)C[C@@]2(C)[C@H]1CC[C@]2(O)C(=O)CO, the “outcome” value is reported as “inactive”. For Clc1ccc(C(Cn2ccnc2)OCc2ccsc2Cl)c(Cl)c1 (stereo unspecified), the Potency was 20.8 µM (active). With CN(C)c1ccc(O)c2c1C[C@H]1C[C@H]3[C@H](N(C)C)C(=O)C(C(N)=O)=C(O)[C@@]3(O)C(=O)C1=C2O the “activity change, negative = cytotoxicity” value was 14.3%. In the case of CC[C@]1(O)C[C@H]2CN(CCc3c([nH]c4ccccc34)[C@@](C(=O)OC)(c3cc4c(cc3OC)N(C=O)[C@H]3[C@@](O)(C(=O)OC)[C@H](OC(C)=O)[C@]5(CC)C=CCN6CC[C@]43[C@@H]65)C2)C1, the Potency is reported as 58.5 nM (active) and 827 nM (active). With Oc1ccc(-c2nc(-c3ccc(F)cc3)c(-c3ccncc3)[nH]2)cc1 the Potency was 1.04 µM (active). In the case of CN(C)c1ccc2nc3ccc(=[N+](C)C)cc-3sc2c1, the Potency is reported as 3.69 µM (active). In the case of Cc1cc(C2CCCCC2)n(O)c(=O)c1, the Potency is reported as 5.85 µM (active). In the case of CCOc1cc(CC(=O)N[C@@H](CC(C)C)c2ccccc2N2CCCCC2)ccc1C(=O)O, the “activity change, negative = cytotoxicity” value is reported as 8.97%. In the case of Cc1ccc(Nc2nccc(N(C)c3ccc4c(C)n(C)nc4c3)n2)cc1S(N)(=O)=O, the “activity change, negative = cytotoxicity” value is reported as -37.3%. In the case of O=C(NCC1CCCCN1)c1cc(OCC(F)(F)F)ccc1OCC(F)(F)F (stereo unspecified), the “activity change, negative = cytotoxicity” value is reported as 5.23%. In the case of CC1(C)C(=O)N(CCN2CCC(C(=O)c3ccc(F)cc3)CC2)c2ccccc21, the “activity change, negative = cytotoxicity” value is reported as -19.6%. With CCN(CC)C(=S)SSC(=S)N(CC)CC the Potency was 0.147 µM (active). With CC(S)C(=O)NCC(=O)O (stereo unspecified) the “activity change, negative = cytotoxicity” value was 14.2%. For CCCCc1ccc2nc(NC(=O)OC)[nH]c2c1, the Potency was 8.27 µM (active). In the case of Nc1ccn([C@@H]2O[C@H](CO)[C@@H](O)C2O)c(=O)n1 (stereo partly specified), the “outcome” value is reported as “inactive”. With c1cnc2cc3c(cc2n1)C1CNCC3C1 the “outcome” value was “inactive”. With Nc1ncn([C@H]2C[C@H](O)[C@@H](CO)O2)c(=O)n1 the “activity change, negative = cytotoxicity” value was 12.9%. In the case of O=C(CCc1ccc(O)cc1)c1c(O)cc(O)cc1O, the “outcome” value is reported as “inactive”. For C=C(c1ccc(C(=O)O)cc1)c1cc2c(cc1C)C(C)(C)CCC2(C)C, the “activity change, negative = cytotoxicity” value was 2.68%. For CC(C)C[C@H](NC(=O)[C@H](Cc1ccccc1)NC(=O)c1cnccn1)B(O)O, the Potency was 0.0329 µM (active). For O=C1c2c(O)cc(O)cc2OC(c2ccc(O)c(O)c2)C1O (stereo unspecified), the “activity change, negative = cytotoxicity” value was 21.2%.
